Measurements taken from PubChem BioAssay (NCI).
This is part of a sample that, as a whole, favours compounds with a hit. Of some 79,000 tested, about 15% had one in any assay. Values without a mark were called inactive. Activity calls are given as the source filed them. No stated cut-off is given here; in the data, active means growth inhibition above about 70%; inactive means the rest. Where a SMILES comes first, the peptide text is derived from it. The star is where a group is joined. Cbz = O=C(OCc1ccccc1)*

Key:
[1] = NCI Yeast Anticancer Drug Screen. Data for the rad50 strain (AID 155);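 further: 0% = growth of vehicle-only cultures of the same strain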; conditions: S. cerevisiae rad50 strain growth inhibition, stronger effect = higher value
In short: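 Growth of the mutant yeast was measured after compound exposure and referenced to vehicle-treated cultures.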

[2] = NCI Yeast Anticancer Drug Screen. Data for the mec2-1 strain (AID 157); conditions: S. cerevisiae mec2-1 strain, stronger effect = higher value
In short: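 Each compound was tested on mec2-1 yeast, a strain altered in DNA damage repair or cell cycle control. Growth inhibition is reported relative to vehicle.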

[3] = NCI Yeast Anticancer Drug Screen. Data for the sgs1 mgt1 strain (AID 161);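 further: 0% = growth of cultures given vehicle only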; conditions: S. cerevisiae sgs1 mgt1 strain, stronger effect = higher value
In short: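 Inhibition of yeast growth, normalised to vehicle-treated controls, is reported for a strain bearing genetic alterations in DNA damage repair.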

[4] = NCI Yeast Anticancer Drug Screen. Data for the cln2 rad14 strain (AID 165);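 further: 0% = growth equal to vehicle treated cultures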; conditions: S. cerevisiae cln2 rad14 strain, stronger effect = higher value
In short: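 Test compounds were added to cln2 rad14 yeast cultures; inhibition of growth was then determined by comparison with vehicle treatment.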

[5] = NCI Yeast Anticancer Drug Screen. Data for the bub3 strain (AID 167); conditions: S. cerevisiae bub3 mutant strain, stronger effect = higher value
In short: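 Whole-cell yeast assay. The mutant strain was incubated with compounds, and growth inhibition was determined by comparison with vehicle-treated cells.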

[6] = NCI Yeast Anticancer Drug Screen. Data for the mlh1 rad18 strain (AID 175); conditions: S. cerevisiae mlh1 rad18 strain growth inhibition, stronger effect = higher value
In short: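 Inhibition values reflect reduced growth of mutant yeast versus vehicle-treated controls following compound exposure; the mutations affect DNA damage repair.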

[7] = at 5.0 µM (retest, dose inferred, filed as 0.5)
[8] = at 50.0 µM (retest, dose inferred, filed as 5.0)

Row | Compound | growth inhibition [1, 7] | growth inhibition [1, 8] | growth inhibition ([1]; at 50.0 µM) | growth inhibition [2, 7] | growth inhibition [2, 8] | growth inhibition ([2]; at 50.0 µM) | growth inhibition [3, 7] | growth inhibition [3, 8] | growth inhibition ([3]; at 50.0 µM) | growth inhibition [4, 7] | growth inhibition [4, 8] | growth inhibition ([4]; at 50.0 µM) | growth inhibition [5, 7] | growth inhibition [5, 8] | growth inhibition ([5]; at 50.0 µM) | growth inhibition [6, 7] | growth inhibition [6, 8] | growth inhibition ([6]; at 50.0 µM)
1 | N#CSCN1C(=O)C2CC=CCC2C1=O (configuration not stated) | 14% | 93% (active) | 93% (active) | 2% | 95% (active) | 97.1% (active) | 8% | 94% (active) | 49.5% | 9% | 94% (active) | 49.5% | 6% | 95% (active) | 95.5% (active) | 11% | 96% (active) | 50.4%
2 | O=C(CN1CCCCC1)c1ccc(/C=C/c2ccc(Cl)cc2)cc1 | 7% | 98% (active) | 98.6% (active) | 4% | 99% (active) | 98.4% (active) | 12% | 98% (active) | 97.1% (active) | -20% | 75% (active) | 97.5% (active) | -13% | 99% (active) | 96.8% (active) | 21% | 99% (active) | 98.1% (active)
3 | O=c1cccccc1[O-].O=c1cccccc1[O-].O=c1cccccc1[O-].[Dy+3] | 19% | 19% | 92.8% (active) | 18% | 18% | 92.8% (active) | 14% | 14% | 91.6% (active) | 10% | 10% | 80.2% (active) | 7% | 7% | 93.2% (active) | 10% | 10% | 92% (active)
4 | N[C@@H]1CCCC[C@@H]1N.O=C([O-])CN(CP(=O)([O-])[O-])CP(=O)([O-])[O-].[Pt+2] | -1% | 89% (active) | 99.5% (active) | 6% | 75% (active) | 99.7% (active) | 8% | 88% (active) | 99.5% (active) | 3% | 67% | 98.3% (active) | 5% | 89% (active) | 99.3% (active) | -1% | 77% (active) | 99.5% (active)
5 | O=C1Nc2c(Cl)cc(Cl)cc2/C1=N/N=C/c1ccco1 | 24% | 84% (active) | 52.6% | 26% | 83% (active) | 53.4% | 28% | 68% | 67.3% | 28% | 74% (active) | 63.2% | 21% | 83% (active) | 55.4% | 37% | 94% (active) | 89.2% (active)
6 | O=C(O)/C=C1\c2ccccc2CCC1c1ccc2ccccc2c1 (configuration not stated) | 64% | 93% (active) | 99.7% (active) | 27% | 85% (active) | 99.7% (active) | 43% | 91% (active) | 99.8% (active) | 41% | 82% (active) | 99.3% (active) | 47% | 85% (active) | 99.8% (active) | 54% | 93% (active) | 99.5% (active)
7 | CC(C)CCCC(C)C1CCC2C3CC=C4CC(OC(=O)Nc5ccc(S(=O)(=O)c6ccc(F)cc6)cc5)CCC4(C)C3CCC12C (configuration not stated) | 3% | 2% | 96.3% (active) | 1% | 4% | 98% (active) | 0% | 0% | 97.8% (active) | 3% | 9% | 51.5% | 1% | -12% | 96.7% (active) | 4% | -6% | 96.4% (active)
8 | Cc1ccc(NC(=O)CC2SC(N)=NC2=O)cc1C (configuration not stated) | -1% | -1% | 87.5% (active) | 3% | 8% | 89.3% (active) | -2% | 5% | 91.2% (active) | 8% | 4% | 80.2% (active) | 0% | -4% | 89.1% (active) | -1% | 6% | 90.3% (active)
9 | CCOC(=O)CNC(=O)CNC(=O)CNC(=O)OCc1ccccc1 (Cbz-Gly-Gly-Gly-OEt) | -9% | -3% | 7.6% | -11% | -3% | -0.7% | -7% | 4% | -12.2% | -62% | -4% | 38.5% | -7% | 42% | 13.8% | 1% | -13% | 14.2%
10 | O=C(CC(c1ccccc1)N1CCCCC1)OC1c2ccccc2-c2ccccc21 (configuration not stated) | -2% | 28% | 70.1% (active) | 17% | 43% | 9.35% | 30% | 54% | 55.8% | 0% | 23% | 54.1% | -1% | 24% | 70% | 35% | 56% | 55.8%
11 | CSC(=S)SC(SC)S(C)(=O)=O (configuration not stated) | -7% | 0% | 98.5% (active) | -5% | -3% | 99.7% (active) | -5% | -16% | 99.3% (active) | 1% | 2% | 99.1% (active) | -5% | -11% | 99.5% (active) | -8% | -9% | 99.3% (active)
12 | N#CN=[N+]([O-])c1ccc(C(=O)O)cc1 | 80% (active) | 89% (active) | 91.5% (active) | 87% (active) | 93% (active) | 93.8% (active) | 96% (active) | 91% (active) | 91.3% (active) | 99% (active) | 84% (active) | 91.6% (active) | 96% (active) | 87% (active) | 91.5% (active) | 96% (active) | 89% (active) | 90.9% (active)
13 | Nc1c(NCc2ccccc2)ccc2ncccc12 | -10% | 93% (active) | 95.2% (active) | -17% | 97% (active) | 93.4% (active) | -7% | 94% (active) | 93.2% (active) | -7% | 71% (active) | 96.4% (active) | 2% | 93% (active) | 98% (active) | 6% | 96% (active) | 98.1% (active)
14 | C/C(=N\NC(=S)N1CCN(c2ccccc2)CC1)c1nccs1 | 28% | 96% (active) | 90.5% (active) | 56% | 98% (active) | 91.8% (active) | 33% | 99% (active) | 91.1% (active) | 22% | 98% (active) | 90.9% (active) | 63% | 99% (active) | 88.3% (active) | 34% | 97% (active) | 89.8% (active)
15 | O=C(Nc1ccc(Cl)c(Cl)c1)Nc1cc(Cl)ccc1Oc1ccc(Cl)cc1S(=O)(=O)O | 52% | 97% (active) | 90.5% (active) | 32% | 99% (active) | 93.5% (active) | 55% | 99% (active) | 93.6% (active) | 35% | 99% (active) | 92.2% (active) | 43% | 99% (active) | 92.5% (active) | 61% | 98% (active) | 91% (active)
16 | COC(=O)c1ccc(CCC2=CC(=O)C=CC2=O)cc1 | 39% | 99% (active) | 84.3% (active) | 39% | 100% (active) | 92.8% (active) | 35% | 100% (active) | 91.2% (active) | 29% | 75% (active) | 89.3% (active) | 43% | 100% (active) | 91.3% (active) | 49% | 99% (active) | 65.8%
17 | COc1ccccc1NC(=O)O/N=C(/Cl)C(C)C | 1% | 70% (active) | -4.65% | 3% | 70% (active) | 52% | -32% | 71% (active) | 37.6% | 40% | 28% | 31.9% | -26% | 95% (active) | 80.5% (active) | -24% | 41% | 41.1%
18 | CN(NS(=O)(=O)c1cccc([N+](=O)[O-])c1)c1ccccc1 | -2% | 19% | 98.7% (active) | 9% | 6% | 98.2% (active) | -2% | 6% | 96.5% (active) | 5% | 16% | 95.5% (active) | 0% | 39% | 98.8% (active) | -10% | 41% | 98.8% (active)
19 | Cc1c2[nH]c3ccc(Br)cc3c2c(C)c2[nH]ccc(=O)c12 | -5% | 72% (active) | 98.9% (active) | -8% | 59% | 98.7% (active) | -17% | 28% | 99% (active) | -26% | 57% | 97% (active) | 2% | 81% (active) | 98.3% (active) | -11% | 96% (active) | 96.8% (active)
